Hit rate of the full screen: of about 16,000 compounds, about 4,000 (25%) were called active. Roughly 26% stayed inconclusive and do not appear here. Only a sample is shown. Values without a mark were called inactive. The call rests on the fitted dose curve; in most records, active means well fitted curve in the direction sought with a large enough effect; inconclusive means small, poorly fitted or top-dose-only effect, or effect the other way; inactive means no such curve, though single readings can be large or run the other way.
On the % scale 0 is the no-effect control and ±100 the full control effect.

The experiment deals with Cytochrome P450 2C9 (Homo sapiens) (UniProt P11712). In words: Cytochrome panel assay with activity outcomes. The conditions noted are these: recombinant CYP, pro-luciferin dealkylation, luminescence, p450-cyp2c9; series mostly up to 57.1 µM.
Cytochrome P450 2C9 (Homo sapiens), sequence (P11712 whole entry, looked up): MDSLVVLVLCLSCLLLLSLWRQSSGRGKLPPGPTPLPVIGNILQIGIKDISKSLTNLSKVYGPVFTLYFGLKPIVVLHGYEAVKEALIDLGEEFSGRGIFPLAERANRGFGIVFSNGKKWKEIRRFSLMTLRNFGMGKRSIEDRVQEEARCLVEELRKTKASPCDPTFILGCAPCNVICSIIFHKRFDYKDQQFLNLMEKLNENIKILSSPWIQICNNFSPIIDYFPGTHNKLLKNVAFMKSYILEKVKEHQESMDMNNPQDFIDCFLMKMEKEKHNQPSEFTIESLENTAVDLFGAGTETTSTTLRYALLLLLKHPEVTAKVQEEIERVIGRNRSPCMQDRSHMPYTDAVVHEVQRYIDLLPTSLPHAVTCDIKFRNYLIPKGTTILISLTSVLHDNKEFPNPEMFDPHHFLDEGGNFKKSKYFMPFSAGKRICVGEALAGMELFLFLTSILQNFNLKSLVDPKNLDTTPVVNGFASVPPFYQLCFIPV
On to `Cc1nc(CN2CCCCC2)c(O)c(=O)[nH]1`, for which the activity, negative = inhibition is 7.96% [at 11.4 µM]. For the compound `CN(C)C[C@H]1CCC2=C(C1=O)C(c1ccc(Cl)c(Cl)c1)C1=C(CC[C@H](CN(C)C)C1=O)O2`, the activity, negative = inhibition was -1.08% [at 11.4 µM]. Consider `O=C1C(Cc2ccccc2)NC(=S)N1c1ccccc1` (stereo unspecified), for which the AC50 entry was “inactive”. Consider `COC(=O)CNC(=O)CN1C(=O)N(c2ccc(Cl)cc2)C(N(O)C(=O)Nc2ccc(Cl)cc2)C1(C)C` (stereo unspecified), for which the AC50 was 14.1 µM (active).

For `COc1ccc(NC(C)=O)cc1NC(=O)CN1CCN(C2c3ccccc3-c3ccccc32)CC1`, the AC50 is 10 µM (active).

Turning to `C[C@H](Cc1ccc(O)c(O)c1)[C@@H](C)Cc1ccc(O)c(O)c1`, the AC50 is 12.6 µM (active). For `CCOC(=O)COc1c(OC)cc(Cl)cc1C1Nc2ccccc2C(=O)N1c1cccc(C)c1` (stereo unspecified), the AC50 is 0.708 µM (active). On the same count and under the same terms, then `CCCn1c(-c2cccs2)nc2nc3ccccc3nc21`, with 10 µM (active); and `CCOC(=O)c1cnc(-c2ccccc2)nc1Oc1cccc(Cl)c1`, with 11.2 µM (active). Take `c1ccc(CNc2cc(-c3ccoc3)ncn2)cc1`: the activity, negative = inhibition is -12.4% [at 2.29 µM]. In the case of `Cc1cccc(CNc2ncncc2-c2cccc(C#N)c2)c1`, the activity, negative = inhibition is -7.76% [at 2.29 µM]. Take `COc1ccc(C2/C(=C(/O)c3ccccc3)C(=O)C(=O)N2CC(C)O)c(OC)c1` (stereo unspecified): the AC50 result was “inactive”. On the same count and under the same terms, then `C=CCSc1nnc2c(n1)OC(c1c(C)[nH]n(-c3ccccc3)c1=O)Nc1ccccc1-2` (stereo unspecified), with 0.447 µM (active). For `COc1ccc(NC(=O)CSc2nc(-c3ccc(C)cc3)cc(C(F)(F)F)c2C#N)cc1`, the AC50 was 0.794 µM (active). For `C/C(CCN1CCCCc2nc(C)c(C)cc21)=N\OC[C@@H](C)[C@H](OCc1ccccc1)C(C)C`, the activity, negative = inhibition is -7.17% [at 11.4 µM]. On to `CC1CCN(c2ccc(S(=O)(=O)Nc3cc(C(=O)O)cc(C(=O)O)c3)cc2[N+](=O)[O-])CC1`, for which the AC50 was 14.1 µM (active).

For `COc1ccccc1OC[C@H](O)COC(N)=O`, the activity, negative = inhibition was 37.5% [at 25.6 µM]. On the same count and under the same terms, then `CC(=O)NCCNc1ncnc2ccc(-c3ccccc3C)cc12`, with -0.544% [at 2.29 µM]; and `CO[C@H]1COC(=O)[C@H](Cc2ccccc2)NC(=O)C/C=C\[C@@H](C)[C@H](OC)COC(=O)C/C=C\[C@@H]1C`, with 2.05% [at 11.4 µM]; and `CC1(C)[C@@H]2CC[C@]1(C)[C@@H](OC(=O)CSC#N)C2`, with -16.1% [at 11.4 µM].

For the compound `CS(=O)(=O)N1CCC2(CC1)CN(C(=O)Nc1cccc(C#N)c1)C2`, the AC50 result is “inactive”.

For the compound `COc1ccc(-c2nc3cnc(OC)nc3n(C)c2=O)cc1`, the AC50 result is “inactive”.

As to `O=C(CCCN1CCC(O)(c2ccc(Br)cc2)CC1)c1ccc(F)cc1`, the AC50 entry is “inactive”. On the same count and under the same terms, then `Cc1cc(C(=O)N[C@@H](c2ccccc2)[C@]2(C)C[C@H]2[C@@H](C)C(=O)Nc2ccc3ccccc3c2)n(C)n1`, with 3.98 µM (active); and `Cc1cccc(NC(=O)CSc2nc3ccccc3c3nc(CCc4c(C)n[nH]c4C)nn23)c1`, with 1.26 µM (active); and `Cc1ccc(OC[C@H](O)[C@H](C)NC(C)C)c2c1CCC2`, with “inactive”. Still for that read-out and setting: then `COc1ccc(-c2ccc(C(=S)N3CCN(C(C)=O)CC3)o2)cc1`, with 3.98 µM (active). With `COc1ccccc1-c1cncnc1NCc1cccc(C)c1`, the activity, negative = inhibition is -10.6% [at 2.29 µM]. With `CC[N+](C)(C)c1cccc(O)c1`, the activity, negative = inhibition is -2.67% [at 25.6 µM]. For `CC(C)NC(=O)N1CCCC2(CCN(C(=O)c3ccncc3)CC2)C1`, the AC50 entry was “inactive”. The same measure, in the same setting: then `NCCSc1nc2ccccc2s1`, with 1.58 µM (active); and `O=C(Nc1ccc(S(=O)(=O)N2CCCCC2)cc1)c1ccc(CN2CCc3ccccc3C2)cc1`, with 3.16 µM (active). Regarding `COc1ccccc1N1CCN(CCCCNS(=O)(=O)c2cccc3c(N(C)C)cccc23)CC1`, the AC50 result is “inactive”. Same read-out and setting: then `O=c1[nH]c2cc(Cl)ccc2c(O)c1-c1ccc(Oc2ccccc2)cc1`, with 12.6 µM (active). On to `CN(C)CCCN1CCC2(CCC(C(C)(C)C)CC2)CC1`, for which the activity, negative = inhibition is 13% [at 11.4 µM]. Take `Cc1cnc(CNc2nc(-c3ccccc3C)nc3ccccc23)cn1`: the activity, negative = inhibition was 18.8% [at 2.29 µM]. In the case of `C[C@@H](N=C(N)N)C(=O)O`, the activity, negative = inhibition is 11.8% [at 11.4 µM]. Take `COc1ccc(N2CC(C(=O)OCC(=O)c3cccc(OC)c3)CC2=O)cc1` (stereo unspecified): the AC50 was 17.8 µM (active). For `O=c1c(-c2nc3ccccc3s2)cccn1Cc1ccccc1`, the AC50 was 3.16 µM (active). In the case of `O=C(O)[C@@H](O)[C@@H](O)[C@H](O)[C@H](O)CO`, the activity, negative = inhibition was 0.915% [at 11.4 µM].

Turning to `O=C(c1cccc(F)c1)N1CCC[C@@]2(CCN(Cc3nccs3)C2)C1`, the AC50 was 10 µM (active). Regarding `c1nc(NC2CCNCC2)c2cc(-c3ccc4c(c3)OCO4)ccc2n1`, the activity, negative = inhibition is 28.6% [at 2.29 µM]. On to `Cc1ccc(N2C(=O)CC(c3ccsc3)C3=C2CC(C)(C)CC3=O)cc1` (stereo unspecified), for which the AC50 was 3.98 µM (active). As for `CN(C(=S)Nc1ccccc1F)C1(c2ccccc2Cl)CCCCC1=O` (stereo unspecified), the AC50 was 17.8 µM (active). The same measure, in the same setting: then `Cc1nonc1NC(=O)N1CCCC1`, with “inactive”. Regarding `CCn1c2ccccc2c2cc(N=C3SC(CC(=O)Nc4ccccc4OC)C(=O)N3C)ccc21` (stereo unspecified), the AC50 was 0.891 µM (active). Still for that read-out and setting: then `COc1ccc(-c2nc3cnc(N(C)C)nc3n(Cc3cccs3)c2=O)cc1`, with “inactive”. As to `CN1CCN(c2ccnc(-c3ccoc3)n2)CC1`, the activity, negative = inhibition was 4.59% [at 2.29 µM].

In the case of `CS(=O)(=O)N1CCN(c2ccc(C(=O)NC3C4CC5CC(C4)CC3C5)cc2[N+](=O)[O-])CC1` (stereo unspecified), the AC50 is 12.6 µM (active). Regarding `NCC[C@H](N)C(=O)O`, the activity, negative = inhibition was 0.553% [at 11.4 µM].

On to `CCN(C1CCCCC1)S(=O)(=O)c1ccc(S(=O)(=O)NCc2ccncc2)cc1`, for which the AC50 was 0.0398 µM (active).

For `O=S(=O)(O)c1ccc(N=Nc2ccc3c(S(=O)(=O)O)cccc3c2O)c2ccccc12`, the activity, negative = inhibition is -12.3% [at 11.4 µM]. As to `CC1(C)Cc2c(sc3nc(SCC(=O)NCc4ccccc4)n(-c4ccccc4)c(=O)c23)CS1`, the AC50 is 6.31 µM (active).

For `COc1ccc(/C=N/n2c(C)nnc2C)c(OC)c1`, the AC50 result was “inactive”. As for `COc1ccc(N2CCC(CNC(=O)Nc3ccc(OC)cc3OC)C2)cc1` (stereo unspecified), the AC50 was 17.8 µM (active). The same measure, in the same setting: then `COCCn1c(=O)c(-c2cc(F)cc(F)c2)nc2cnc(N3CCOCC3)nc21`, with “inactive”. Consider `CCNc1ncc2nc(-c3ccc(Cl)cc3)c(=O)n(C)c2n1`, for which the AC50 result is “inactive”. Regarding `CN1c2ccccc2C(O)=C(C(=O)Nc2ccccc2)S1(=O)=O`, the AC50 was 2.82 µM (active). Still for that read-out and setting: then `COc1ccc(Oc2ncc3ncc(=O)n(C)c3n2)cc1`, with “inactive”; and `CS(=O)(=O)N1CCC[C@@]2(CCN(C(c3ccccc3)c3ccccc3)C2)C1`, with “inactive”.

On to `O=[N+]([O-])c1ccc2c(c1)S(=O)c1ccccc1-2` (stereo unspecified), for which the activity, negative = inhibition is -1.14% [at 11.4 µM].

Consider `O=C(Nc1cc2ccccc2oc1=O)C1CCCCC1`, for which the AC50 result is “inactive”. In the case of `Cc1cc(NC(=O)c2nn(C)c(C)c2[N+](=O)[O-])no1`, the AC50 entry is “inactive”. As to `CC(=O)Nc1ccc(-c2cc(C(=O)O)c3cc4ccccc4cc3n2)cc1`, the activity, negative = inhibition is 4.42% [at 11.4 µM]. Regarding `Cn1cccc1C(=O)N1CCC2(CCCN(c3ccccc3)C2)CC1`, the AC50 is 15.8 µM (active). Still for that read-out and setting: then `C=CCNC(=O)C1CCN(S(=O)(=O)CC)CC1`, with “inactive”. On to `COC(=O)C/C=C\[C@@H](C)[C@@H](/C=N\OC[C@@H](O)[C@H]1O[C@H]2OC(C)(C)O[C@H]2[C@@H]1O)OC`, for which the activity, negative = inhibition was 8.96% [at 11.4 µM].

Take `NC(=O)C[C@H](NC(=O)Cc1ccc(O)cc1O)C(=O)O`: the AC50 entry is “inactive”. On the same count and under the same terms, then `Cc1ccc(-c2nnn(CC(=O)N(c3ccccc3)C(C(=O)NCC3CCCO3)c3ccc(Cl)cc3)n2)cc1` (stereo unspecified), with 0.708 µM (active). As to `CC(=O)N1CC2(CC2)CC1c1ccccc1` (stereo unspecified), the AC50 entry is “inactive”. As for `CC(=O)OC[C@@H]1O[C@@H](O/N=C2/C[C@@H](O)[C@@H](O)[C@@H]3[C@@H]4C(=O)N(c5cccc(Oc6ccccc6)c5)C(=O)[C@H]4CC[C@H]23)[C@H](OC(C)=O)[C@H](OC(C)=O)[C@@H]1OC(C)=O`, the activity, negative = inhibition is 1.66% [at 11.4 µM].

With `CC(C)=CCC/C(C)=C/CO/N=C1/C[C@@H](O)[C@@H](O)[C@@H]2[C@@H]3C(=O)N(C4CCCCC4)C(=O)[C@H]3CC[C@H]12`, the activity, negative = inhibition was -5.92% [at 11.4 µM]. Regarding `NC(=O)c1ncn([C@@H]2O[C@@H](CO)[C@@H](O)[C@H]2O)c1O`, the AC50 result was “inactive”.

Turning to `NS(=O)(=O)c1ccc(N=Nc2nc3[nH]c(=O)[nH]c(=O)c3[nH]2)cc1`, the activity, negative = inhibition is 0.503% [at 11.4 µM].

For the compound `Nc1ccc(S(=O)(=O)NCCS(=O)(=O)O)cc1`, the activity, negative = inhibition was 9.74% [at 11.4 µM]. For the compound `CNc1ncncc1-c1ccccc1C(F)(F)F`, the activity, negative = inhibition is 4.51% [at 2.29 µM].

Turning to `Clc1ccccc1-c1ccc2ncnc(N3CCNCC3)c2c1`, the activity, negative = inhibition was -9.02% [at 2.29 µM]. On to `CC1CCCC(C)N1C(=O)c1ccccc1Nc1ccc(SC(F)F)cc1` (stereo unspecified), for which the AC50 is 7.08 µM (active). Regarding `CN(C)CC(C)(C)CN1c2ccccc2Sc2ccccc21`, the activity, negative = inhibition was -2.35% [at 11.4 µM]. For the compound `CC1(C)S[C@@H]2[C@H](NC(=O)[C@@H](N)c3ccc(O)cc3)C(=O)N2[C@H]1C(=O)O`, the activity, negative = inhibition is 17% [at 25.6 µM].

Consider `C#CCCCO/N=C1/C[C@@H](O)[C@@H](O)[C@@H]2[C@@H]3C(=O)N(CCC(=O)OCC)C(=O)[C@H]3CC[C@@H]12`, for which the activity, negative = inhibition was 2.98% [at 11.4 µM].

For the compound `COc1cccc(-c2cc(C(=O)N/N=C/c3ccc(OC)c(COC(C)=O)c3)c3ccccc3n2)c1`, the AC50 is 0.398 µM (active). Turning to `CS(=O)(=O)Nc1c(O)ccc2c1CCC[C@H]2C1=NCCN1`, the AC50 result is “inactive”.

For the compound `CC(C)C(=O)Cc1ccc2ccccc2n1`, the activity, negative = inhibition is 7.52% [at 11.4 µM]. On to `CN(C)Cc1ccccc1-c1ccc2ncnc(NC3CCNCC3)c2c1`, for which the activity, negative = inhibition was 7.8% [at 2.29 µM]. Take `c1ccc(CCc2nc(-c3ccccc3)no2)cc1`: the AC50 entry was “inactive”.

These data come from PubChem BioAssay AID1851 (National Center for Advancing Translational Sciences (NCATS), 2009).
